This passage reports inhibition results from PubChem BioAssay AID1645858 (Buhrlage Lab, Dana-Farber Cancer Institute and Novartis …, 2021).

About 330 (0.7%) of roughly 47,000 compounds were called active. Rule as the data show it: active = inhibition above about 30%; inactive = the rest. The entries come from a sample that favours actives as a whole.

The test deals with OTU domain-containing protein 3 (Homo sapiens) (UniProt Q5T2D3). As to the kind of experiment: inhibitors of human OTUD3 deubiquitinase (AID 1645858). Particulars: purified OTUD3, Ub-rhodamine fluorescence, 2 h; at 25 µM; hits give high values.
Sequence of OTU domain-containing protein 3 (Homo sapiens) (Q5T2D3 whole entry, looked up, the tested form may be a part): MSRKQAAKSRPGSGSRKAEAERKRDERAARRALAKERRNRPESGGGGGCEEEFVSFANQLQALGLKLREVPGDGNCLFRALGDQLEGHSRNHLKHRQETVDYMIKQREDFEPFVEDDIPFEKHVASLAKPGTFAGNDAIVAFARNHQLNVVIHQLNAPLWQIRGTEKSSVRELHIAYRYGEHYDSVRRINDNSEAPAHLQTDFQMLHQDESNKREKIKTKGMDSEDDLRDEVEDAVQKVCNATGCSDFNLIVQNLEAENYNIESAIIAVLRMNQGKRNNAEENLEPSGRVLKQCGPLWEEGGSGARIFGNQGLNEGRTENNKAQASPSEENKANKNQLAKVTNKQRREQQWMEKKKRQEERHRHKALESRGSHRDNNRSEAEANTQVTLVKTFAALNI
The term inhibition denotes the drop in the measured response relative to a control, in per cent. Consider `C=C1CCC2[C@](C)(CCC[C@]2(C)C(=O)OC)[C@H]1CCc1ccoc1CNCC(=O)O` (stereo not given in full), for which the inhibition is -1.63% (inactive).

On to `CCS(=O)(=O)N1C[C@H]2CN(Cc3ccccc3Cl)C[C@H]2C1`, for which the inhibition was -1.12% (inactive).

As for `COc1ccc(NC(=O)c2cn(C)nc2S(=O)(=O)N2CCCCCC2)cc1`, the inhibition was 11% (inactive).

In the case of `Cc1cc(Cl)ccc1NC(=O)c1ccc(=O)[nH]c1`, the inhibition is -2.31% (inactive).

Take `N#Cc1cccc(S(=O)(=O)c2c[nH]c3ccc(Cl)cc3c2=O)c1`: the inhibition is -5.74% (inactive).

For the molecule `CCC(C)C1C(=O)/C(=C(\O)C2C3C(C)CC(C)CC3C=CC2C2(C)OC2C)C(=O)N1C` (stereo not given), the inhibition is 18.9% (inactive).

Take `CC(=O)N1CCSc2ccc(S(=O)(=O)N(C)C(C)CCc3ccco3)cc21` (stereo not given): the inhibition is -8.61% (inactive).

With `O=C(NCCc1ccccc1)c1ccc2c(=O)n(Cc3ccco3)c(=O)n(Cc3cccc([N+](=O)[O-])c3)c2c1`, the inhibition is 36.8% (active).

Regarding `Cc1cccc(-c2c3c(=O)n(C)c(=O)n(C)c3cn2Cc2ccc(F)cc2)c1`, the inhibition was -12.7% (inactive).

As for `Cc1cc(C)nc(N(C(=O)C2CC2)c2ccc(OC(F)(F)F)cc2)n1`, the inhibition is -7.68% (inactive).

`CCOc1ccc(S(=O)(=O)N2CCCC2c2ccco2)cc1` (stereo not given): the inhibition is -0.738% (inactive).

Consider `COc1c(O)c2c(=O)cc(OC)c3c4c(OC)cc(=O)c5c(O)c(OC)c(CC(C)OC(=O)c6ccccc6)c(c(c1CC(C)OC(=O)Oc1ccc(O)cc1)c23)c54` (stereo not given), for which the inhibition was -24.8% (inactive).

On to `Cc1cc(CN2CC[C@H]3[C@H]2CCN3S(C)(=O)=O)oc1C`, for which the inhibition was -12% (inactive).

Take `C#CCOc1ccc2ccccc2c1CN1CCc2ccccc2C1`: the inhibition was 14.8% (inactive).

Consider `O=C(CNS(=O)(=O)/C=C/c1ccccc1)N1CCCC(c2nc3ccccc3s2)C1` (stereo not given), for which the inhibition is -13.9% (inactive).

With `COC(=O)c1ccc(CN(C)C(=O)c2ccc(-c3nnc(-c4ccccc4)o3)cc2)cc1`, the inhibition was -0.482% (inactive).

Take `Cc1cc(C)n(CCCNS(=O)(=O)c2ccc(C(C)(C)C)cc2)n1`: the inhibition was -3.74% (inactive).

As for `CCOC(=O)c1cc(C(=O)Nc2cccc(C(F)(F)F)c2)n2ccc(C)cc12`, the inhibition was -0.911% (inactive).

For the molecule `CSc1nc2c(c(Nc3ccc(C(C)=O)cc3)n1)CCC2`, the inhibition was -0.0554% (inactive).

Consider `CCn1nccc1C1CCCN1C(=O)C12CC3CC(CC(C3)C1)C2` (stereo not given), for which the inhibition was -2.13% (inactive).

Consider `Cc1cc2n(n1)CCCN2C(=O)CCC(=O)N1CCN(c2ccc(F)cc2)CC1`, for which the inhibition is 7.75% (inactive).

Take `CCN(C(=O)c1cncc(Br)c1)c1nc2ccccc2s1`: the inhibition was -0.0268% (inactive).

Take `Clc1ccc(CNC2CCN(Cc3ccccc3)C2)cc1Cl` (stereo not given): the inhibition is 5.2% (inactive).

As to `O=C(CCc1nnc2n(CCc3ccccc3)c(=O)c3ccccc3n12)N1CCOCC1`, the inhibition was 4.98% (inactive).

On to `O=C(c1ccc(N2CCCC2)nn1)N1CCN(c2ccccn2)CC1`, for which the inhibition was 0.782% (inactive).

`Cc1cc(-c2ccc(S(=O)(=O)Nc3cccc(CN4CCCC4)c3)s2)n[nH]1`: the inhibition was -13.6% (inactive).

With `CCn1c(CN(C)C(=O)Nc2cccc(C)c2)nc2cc(C(=O)N(C)C)ccc21`, the inhibition was 10.5% (inactive).

In the case of `C[C@@H]1CC[C@H]2C(CN3CCN(C)CC3)C(=O)O[C@]23[C@H]1CC[C@@]1(C)O[C@@H]31` (stereo not given in full), the inhibition is 4.7% (inactive).

With `CS(=O)(=O)c1ccc(C(=O)Nc2ccccc2-c2ccccc2)cc1`, the inhibition is 11.2% (inactive).

As to `c1ccc(-c2ccc(NCc3ccc4c(c3)OCO4)nn2)cc1`, the inhibition is 43.5% (active).

Take `Clc1ccc(C2NC3=NCN(Cc4ccco4)CN3c3nc4ccccc4n32)cc1` (stereo not given): the inhibition is 11.6% (inactive).

As for `Cc1ccccc1CNC(=O)c1cn(C)nc1S(=O)(=O)N1CCC(C)CC1`, the inhibition is 1.12% (inactive).

For `COc1ccccc1Cn1cnc2c([nH]c3cc(OC)c(OC)cc32)c1=O`, the inhibition was 0.0298% (inactive).

In the case of `Cc1ccc(NS(=O)(=O)c2ccc3c(c2)NC(=O)CC(=O)N3)cc1F`, the inhibition is -1.08% (inactive).

In the case of `CC(=O)N1Cc2ccccc2CC2(CCN(Cc3cccnc3)CC2)C1`, the inhibition was 4.03% (inactive).

In the case of `Cc1cc(C)c2nc3c(cc2c1)CN(Cc1ccco1)C(=O)O3`, the inhibition was 19.2% (inactive).

As for `COc1ccc(NC(=O)Cn2ncc3cccn3c2=O)cc1`, the inhibition was -2.63% (inactive).

Take `OC1CCC(Nc2nc(CN3CCOCC3)nc3sc4c(c23)CCC4)CC1` (stereo not given): the inhibition was 1.88% (inactive).

Consider `COc1ccc(CNC(=O)c2[nH]nc3c2CCc2ccccc2-3)cc1`, for which the inhibition is -5.63% (inactive).

`Cc1nc(NC(=O)c2ccc(F)cc2Cl)sc1-c1ccccc1`: the inhibition was -3.32% (inactive).

As to `Cc1ccc(CN2C(=O)C(CC(=O)Nc3ccc(F)cc3)n3c2nc2ccccc23)cc1` (stereo not given), the inhibition was -8.71% (inactive).

For `N#Cc1ccc(NC(=O)Nc2cccn(Cc3ccccc3F)c2=O)cc1`, the inhibition was 37.7% (active).

As for `O=c1c(NCCCc2ccccc2)nccn1-c1ccc2c(c1)OCCO2`, the inhibition was -4.73% (inactive).

Consider `N#CCCN(C(=O)c1cc2c(s1)-c1ccc(Cl)cc1S(=O)(=O)C2)c1ccccc1`, for which the inhibition was -4.41% (inactive).

With `Cc1nc(Nc2ncccn2)cc(C2CCCN2S(=O)(=O)N(C)C)n1` (stereo not given), the inhibition was -8.82% (inactive).

Take `CC(C)NC(=O)c1cccc(-c2noc(-c3ccccc3Br)n2)c1`: the inhibition was 0.0532% (inactive).

Take `Cc1cc(C(=O)N2CCCCC2c2[nH]ncc2C)c2c(C)noc2n1` (stereo not given): the inhibition was 11.6% (inactive).

For the molecule `CC(C)(C)C(=O)c1cn(CC(=O)N2CCc3ccccc3C2)c2ccccc12`, the inhibition was 0.535% (inactive).

For the molecule `COc1ccccc1N(CC(=O)N1c2ccccc2CC1C)S(=O)(=O)c1ccc(F)cc1` (stereo not given), the inhibition is 14% (inactive).

Regarding `NS(=O)(=O)c1ccc(NS(=O)(=O)c2ccc(NC(=O)c3ccccc3)cc2)cc1`, the inhibition was 4.22% (inactive).

Regarding `O=C(NCCc1ccccc1)c1ccc2c(=O)nc3c(-c4ccccc4F)n[nH]n3c2c1`, the inhibition was -7.12% (inactive).

In the case of `CCCNC(=O)c1cc(N2CCCC2)n2nccc2n1`, the inhibition was -68.7% (inactive).

Turning to `COC(=O)c1cc(S(=O)(=O)Nc2ccc(NC(=O)c3ccccc3)cc2)ccc1Cl`, the inhibition was 2.44% (inactive).

As for `CC(=O)N1CCC(N2CCC[C@H]2c2nc(-c3ccc(OC4CCCCC4)nc3)no2)CC1`, the inhibition was -18.8% (inactive).

For `CN(C)c1cccc(C(=O)OCC(=O)Nc2ccc(Cl)cn2)c1`, the inhibition was 1.07% (inactive).

In the case of `CCc1ccc(S(=O)(=O)Nc2cc(C(=O)Nc3ccccc3)ccc2OC)cc1`, the inhibition is -4% (inactive).

For the molecule `N#Cc1c(N)nc2c(c1N)CC(C(F)(F)F)O2` (stereo not given), the inhibition was -4.36% (inactive).

For `COc1ccc(N2CC(c3nnc(NC(=O)CCc4ccccc4)s3)CC2=O)cc1` (stereo not given), the inhibition was 17.9% (inactive).

Regarding `CCc1ccc(S(=O)(=O)N2CCC3(CC2)COCCN(Cc2cccnc2)C3)cc1`, the inhibition was -4.96% (inactive).

Turning to `O=C(COc1cccc2ccc(N3CCC(Cc4ccccc4)CC3)nc12)NCc1ccc(F)cc1`, the inhibition is 36.2% (active).

For `CN(C(=O)COc1ccc(C(N)=O)cc1)C1CCCCC1`, the inhibition was -6.97% (inactive).

For the molecule `O=C(CCc1nnc2ccc(N3CCCC3)nn12)NCc1ccc(F)cc1`, the inhibition is 12% (inactive).

With `N[C@@H]1C[C@@H](Oc2cccnc2)[C@H](O)[C@H]1N1CCN(c2ccccc2)CC1`, the inhibition is -8.12% (inactive).

On to `Cc1ccc(NC(=O)C2CCN(S(=O)(=O)c3cnc[nH]3)CC2)cc1Cl`, for which the inhibition was -2.32% (inactive).

`Cc1noc(C)c1C1CCCN1S(=O)(=O)c1cccc(Cl)c1` (stereo not given): the inhibition was 0.263% (inactive).

As for `CCOC(=O)N1CCN(c2nc3c(c(=O)[nH]c(=O)n3C)n2CCSc2ncccn2)CC1`, the inhibition was 13.2% (inactive).

With `O=C(Cn1c(=O)n(Cc2ccc3c(c2)OCO3)c(=O)c2ccccc21)NCc1ccco1`, the inhibition was 0.529% (inactive).

For the molecule `CC(=O)N[C@@H]1C[C@H](c2cccc(F)c2)O[C@@H]2CCC[C@@H]12`, the inhibition is -4.95% (inactive).

`Cc1ccc(NC(=O)N2CCCC2c2cc(C)on2)c(Cl)c1` (stereo not given): the inhibition was -2.99% (inactive).

Turning to `Cc1nn(-c2ccccn2)c2ncc(C(=O)c3cc(F)ccc3O)cc12`, the inhibition was -3.93% (inactive).

On to `O=C(NCc1cccnc1)C1CCN(c2cnc(N3CCCCCC3)nc2)CC1`, for which the inhibition is -16.6% (inactive).

With `CC(NC(=O)c1ncoc1-c1ccc(F)cc1)c1ccccn1` (stereo not given), the inhibition is 3.88% (inactive).

With `COc1ccc(-c2ocnc2C(=O)NCc2ccc(OC)c(OC)c2)cc1`, the inhibition is -9.98% (inactive).

Turning to `O=S(=O)(c1cccc2cccnc12)N1CCN(C2CCCCC2)CC1`, the inhibition is -6.63% (inactive).

As for `CSc1nccc(-c2ccc(F)cc2)c1C#N`, the inhibition is 11% (inactive).

Regarding `COCCN1[C@H]2CCN(Cc3ccccn3)CC[C@@H]2Oc2ccccc2S1(=O)=O`, the inhibition is 7.81% (inactive).

Regarding `CC(C)c1ncc(CN2CCC3(CC2)CN(S(C)(=O)=O)Cc2ccccc2O3)cn1`, the inhibition is -4.5% (inactive).

As for `O=C(Cc1c(Cl)cccc1Cl)NCc1cccc(C(F)(F)F)c1`, the inhibition is 4.26% (inactive).

Turning to `Cc1ccccc1C(=O)N1CCC2(CC1)c1ncc(-c3cccnc3)n1CCN2C`, the inhibition is -6.54% (inactive).

Consider `CC(=O)N1CCc2c([nH]c3ccccc23)C1`, for which the inhibition is -0.00325% (inactive).

As for `NC(=O)CC[C@H](NC(=O)[C@@H]1CCCN1C(=O)[C@H](Cc1ccccc1)n1c(=O)[nH]c2ccccc2c1=O)C(=O)O`, the inhibition is -2.35% (inactive).

As for `NS(=O)(=O)c1cccc(CNC(=O)C2(c3ccccc3)CCC2)c1`, the inhibition is 0.73% (inactive).

As to `O=C(COC(=O)C1CCN(S(=O)(=O)c2c(Cl)cccc2Cl)CC1)Nc1ccc2c(c1)CCC2`, the inhibition was 0.0518% (inactive).

For `Cc1cccc(Nc2nccnc2C2CCCN2C(=O)c2ccnnc2)n1` (stereo not given), the inhibition was 10.1% (inactive).

`Cc1nn(-c2cccc(F)c2)c2c1c(C)c(CCC(=O)NCc1ccccn1)c(=O)n2C`: the inhibition is 8.09% (inactive).
